A word on the inhibition: it is the change of the read-out against control, counted positive when it falls.

For experiment [1], the target named is Platelet-derived growth factor receptor beta (Homo sapiens) (UniProt P09619). The conditions noted are these: at 1 µM.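 Note: each value is a mean percent inhibition.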
Experiment [2] deals with Tyrosine-protein kinase FRK (Homo sapiens) (UniProt P42685). The conditions noted are these: at 0.1 µM.
The target is the same in experiment [3]. To be noted: at 1 µM.
In experiment [4] the target is Protein-tyrosine kinase 2-beta (Homo sapiens) (UniProt Q14289). To be noted: at 0.1 µM.
Sequence of Protein-tyrosine kinase 2-beta (Homo sapiens) (Q14289 whole entry, looked up): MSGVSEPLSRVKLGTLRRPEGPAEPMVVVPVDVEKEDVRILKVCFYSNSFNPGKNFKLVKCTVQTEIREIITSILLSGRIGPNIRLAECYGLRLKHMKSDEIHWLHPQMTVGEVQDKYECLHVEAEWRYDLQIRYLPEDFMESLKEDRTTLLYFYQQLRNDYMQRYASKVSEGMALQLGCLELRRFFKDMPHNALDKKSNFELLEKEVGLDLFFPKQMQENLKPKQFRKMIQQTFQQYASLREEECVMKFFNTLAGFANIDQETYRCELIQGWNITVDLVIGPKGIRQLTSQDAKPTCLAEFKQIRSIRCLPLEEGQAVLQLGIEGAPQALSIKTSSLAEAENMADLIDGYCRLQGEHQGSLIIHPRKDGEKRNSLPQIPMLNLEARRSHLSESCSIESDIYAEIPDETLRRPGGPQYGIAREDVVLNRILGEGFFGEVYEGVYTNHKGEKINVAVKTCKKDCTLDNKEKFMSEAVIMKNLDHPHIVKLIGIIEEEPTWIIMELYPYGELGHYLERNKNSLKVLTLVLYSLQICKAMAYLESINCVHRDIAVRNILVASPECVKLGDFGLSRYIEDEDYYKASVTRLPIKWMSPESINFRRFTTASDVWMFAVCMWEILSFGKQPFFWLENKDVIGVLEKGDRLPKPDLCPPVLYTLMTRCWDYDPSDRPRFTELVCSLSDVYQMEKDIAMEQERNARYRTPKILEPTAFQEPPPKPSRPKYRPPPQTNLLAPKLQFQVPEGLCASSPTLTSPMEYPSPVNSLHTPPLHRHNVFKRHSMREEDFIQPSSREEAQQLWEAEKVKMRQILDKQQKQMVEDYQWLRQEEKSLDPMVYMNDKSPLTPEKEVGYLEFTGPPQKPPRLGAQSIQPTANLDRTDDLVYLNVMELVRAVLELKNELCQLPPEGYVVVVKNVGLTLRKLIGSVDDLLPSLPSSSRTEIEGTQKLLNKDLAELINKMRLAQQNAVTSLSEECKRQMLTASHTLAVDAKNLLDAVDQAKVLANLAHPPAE
The target is the same in experiment [5]. The conditions noted are these: at 1 µM.
Experiment [6] addresses Proto-oncogene tyrosine-protein kinase receptor Ret (Homo sapiens) (UniProt P07949). The conditions noted are these: at 0.1 µM.
The target is the same in experiment [7]. To be noted: at 1 µM.
Experiment [8] concerns Proto-oncogene tyrosine-protein kinase receptor Ret (Homo sapiens), P07949 [V804L]. To be noted: at 0.1 µM.
Sequence of Proto-oncogene tyrosine-protein kinase receptor Ret (Homo sapiens), P07949 [V804L] (P07949 whole entry V804L): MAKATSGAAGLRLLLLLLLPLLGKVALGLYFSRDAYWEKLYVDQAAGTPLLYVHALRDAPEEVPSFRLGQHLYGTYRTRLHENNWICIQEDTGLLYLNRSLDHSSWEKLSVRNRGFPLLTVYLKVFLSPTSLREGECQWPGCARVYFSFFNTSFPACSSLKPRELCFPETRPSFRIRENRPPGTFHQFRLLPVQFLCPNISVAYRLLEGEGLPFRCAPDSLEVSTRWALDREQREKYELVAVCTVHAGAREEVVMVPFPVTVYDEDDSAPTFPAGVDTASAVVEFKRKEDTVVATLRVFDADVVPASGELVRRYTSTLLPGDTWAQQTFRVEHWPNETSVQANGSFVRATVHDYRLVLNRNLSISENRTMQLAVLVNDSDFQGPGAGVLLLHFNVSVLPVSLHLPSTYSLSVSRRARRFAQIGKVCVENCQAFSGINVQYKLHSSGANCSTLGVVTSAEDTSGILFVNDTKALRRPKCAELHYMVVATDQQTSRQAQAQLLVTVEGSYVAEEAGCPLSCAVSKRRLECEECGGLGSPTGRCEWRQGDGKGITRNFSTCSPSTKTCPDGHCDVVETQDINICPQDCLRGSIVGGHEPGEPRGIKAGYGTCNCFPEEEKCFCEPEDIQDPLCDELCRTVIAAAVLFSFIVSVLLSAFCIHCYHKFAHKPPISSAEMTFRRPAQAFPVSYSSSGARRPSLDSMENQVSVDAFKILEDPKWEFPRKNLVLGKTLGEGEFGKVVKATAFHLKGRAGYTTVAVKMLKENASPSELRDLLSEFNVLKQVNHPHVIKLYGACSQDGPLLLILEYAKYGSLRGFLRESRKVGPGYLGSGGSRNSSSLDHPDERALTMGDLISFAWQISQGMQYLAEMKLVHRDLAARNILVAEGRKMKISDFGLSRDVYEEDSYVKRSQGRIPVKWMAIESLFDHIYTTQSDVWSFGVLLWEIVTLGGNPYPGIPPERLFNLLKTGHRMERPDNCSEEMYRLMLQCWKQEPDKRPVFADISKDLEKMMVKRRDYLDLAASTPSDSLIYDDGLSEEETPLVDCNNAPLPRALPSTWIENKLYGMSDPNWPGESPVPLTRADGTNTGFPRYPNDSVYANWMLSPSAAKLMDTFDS
Experiment [9] has the same test system. To be noted: at 1 µM.
Experiment [10] deals with Proto-oncogene tyrosine-protein kinase receptor Ret (Homo sapiens), P07949 [Y791F]. To be noted: at 0.1 µM.
Sequence of Proto-oncogene tyrosine-protein kinase receptor Ret (Homo sapiens), P07949 [Y791F] (P07949 whole entry Y791F): as the sequence (P07949 whole entry V804L) above, with Y791F, L804V counted along it
Experiment [11] shares this test system. The conditions noted are these: at 1 µM.
Experiment [12] addresses Macrophage-stimulating protein receptor (Homo sapiens) (UniProt Q04912). The conditions noted are these: at 0.1 µM.
Experiment [13] shares this target. The conditions noted are these: at 1 µM.
Experiment [14] concerns the target Proto-oncogene tyrosine-protein kinase ROS (Homo sapiens) (UniProt P08922). To be noted: at 0.1 µM.
Experiment [15] has the same target. To be noted: at 1 µM.
The target in experiment [16] is Proto-oncogene tyrosine-protein kinase Src (Homo sapiens) (UniProt P12931). The conditions noted are these: at 0.1 µM.
Sequence of Proto-oncogene tyrosine-protein kinase Src (Homo sapiens) (P12931 2-536 limits assumed): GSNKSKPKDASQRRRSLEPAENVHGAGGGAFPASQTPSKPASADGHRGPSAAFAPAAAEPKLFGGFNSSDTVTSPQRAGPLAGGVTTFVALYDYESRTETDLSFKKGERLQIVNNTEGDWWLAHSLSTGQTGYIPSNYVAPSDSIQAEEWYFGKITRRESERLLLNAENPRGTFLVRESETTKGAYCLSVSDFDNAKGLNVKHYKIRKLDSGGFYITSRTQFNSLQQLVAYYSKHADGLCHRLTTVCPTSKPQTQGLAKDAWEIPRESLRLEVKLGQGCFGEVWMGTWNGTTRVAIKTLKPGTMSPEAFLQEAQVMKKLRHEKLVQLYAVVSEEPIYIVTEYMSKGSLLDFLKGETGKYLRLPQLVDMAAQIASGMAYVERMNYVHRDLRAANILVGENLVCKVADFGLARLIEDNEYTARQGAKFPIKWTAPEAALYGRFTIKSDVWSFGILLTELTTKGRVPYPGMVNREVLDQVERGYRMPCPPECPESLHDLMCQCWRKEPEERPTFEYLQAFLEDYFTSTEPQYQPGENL
The target is the same in experiment [17]. To be noted: at 1 µM.
The target in experiment [18] is Tyrosine-protein kinase Srms (Homo sapiens) (UniProt Q9H3Y6). The conditions noted are these: at 0.1 µM.
Sequence of Tyrosine-protein kinase Srms (Homo sapiens) (Q9H3Y6 whole entry): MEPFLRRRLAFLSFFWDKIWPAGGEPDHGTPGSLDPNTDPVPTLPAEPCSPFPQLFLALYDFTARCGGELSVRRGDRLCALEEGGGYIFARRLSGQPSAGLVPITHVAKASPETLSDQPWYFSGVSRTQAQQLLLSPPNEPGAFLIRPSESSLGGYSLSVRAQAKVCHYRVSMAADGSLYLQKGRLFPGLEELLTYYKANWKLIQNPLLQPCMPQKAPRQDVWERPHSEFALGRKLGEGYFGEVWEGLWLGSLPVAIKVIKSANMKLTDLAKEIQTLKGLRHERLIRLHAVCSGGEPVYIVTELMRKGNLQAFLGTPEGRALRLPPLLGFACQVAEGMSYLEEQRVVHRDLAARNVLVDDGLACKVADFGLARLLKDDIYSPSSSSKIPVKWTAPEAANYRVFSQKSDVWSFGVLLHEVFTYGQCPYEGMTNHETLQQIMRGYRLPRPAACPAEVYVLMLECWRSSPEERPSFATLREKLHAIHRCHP
For experiment [19] the target is unchanged. To be noted: at 1 µM.
The target in experiment [20] is Tyrosine-protein kinase SYK (Homo sapiens) (UniProt P43405). To be noted: at 0.1 µM.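 Note: reported percentages are mean inhibition values for SYK.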

Sequence of Tyrosine-protein kinase FRK (Homo sapiens) (P42685 whole entry): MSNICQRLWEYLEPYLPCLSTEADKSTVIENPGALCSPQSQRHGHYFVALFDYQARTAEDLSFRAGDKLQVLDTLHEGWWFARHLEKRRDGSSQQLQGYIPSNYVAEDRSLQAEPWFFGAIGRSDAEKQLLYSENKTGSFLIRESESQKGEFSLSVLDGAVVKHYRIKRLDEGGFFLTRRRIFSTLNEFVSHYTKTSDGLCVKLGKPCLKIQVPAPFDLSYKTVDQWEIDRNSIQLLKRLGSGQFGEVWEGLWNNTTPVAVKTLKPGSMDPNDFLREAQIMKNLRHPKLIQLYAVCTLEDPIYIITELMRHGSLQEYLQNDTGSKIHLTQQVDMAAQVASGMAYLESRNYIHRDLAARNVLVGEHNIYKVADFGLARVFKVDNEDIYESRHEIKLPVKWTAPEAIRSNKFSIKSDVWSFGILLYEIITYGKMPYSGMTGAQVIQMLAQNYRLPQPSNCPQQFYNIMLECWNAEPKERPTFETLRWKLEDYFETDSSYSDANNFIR
Sequence of Proto-oncogene tyrosine-protein kinase receptor Ret (Homo sapiens) (P07949 whole entry): as the sequence (P07949 whole entry V804L) above, with L804V counted along it
Sequence of Platelet-derived growth factor receptor beta (Homo sapiens) (P09619 whole entry): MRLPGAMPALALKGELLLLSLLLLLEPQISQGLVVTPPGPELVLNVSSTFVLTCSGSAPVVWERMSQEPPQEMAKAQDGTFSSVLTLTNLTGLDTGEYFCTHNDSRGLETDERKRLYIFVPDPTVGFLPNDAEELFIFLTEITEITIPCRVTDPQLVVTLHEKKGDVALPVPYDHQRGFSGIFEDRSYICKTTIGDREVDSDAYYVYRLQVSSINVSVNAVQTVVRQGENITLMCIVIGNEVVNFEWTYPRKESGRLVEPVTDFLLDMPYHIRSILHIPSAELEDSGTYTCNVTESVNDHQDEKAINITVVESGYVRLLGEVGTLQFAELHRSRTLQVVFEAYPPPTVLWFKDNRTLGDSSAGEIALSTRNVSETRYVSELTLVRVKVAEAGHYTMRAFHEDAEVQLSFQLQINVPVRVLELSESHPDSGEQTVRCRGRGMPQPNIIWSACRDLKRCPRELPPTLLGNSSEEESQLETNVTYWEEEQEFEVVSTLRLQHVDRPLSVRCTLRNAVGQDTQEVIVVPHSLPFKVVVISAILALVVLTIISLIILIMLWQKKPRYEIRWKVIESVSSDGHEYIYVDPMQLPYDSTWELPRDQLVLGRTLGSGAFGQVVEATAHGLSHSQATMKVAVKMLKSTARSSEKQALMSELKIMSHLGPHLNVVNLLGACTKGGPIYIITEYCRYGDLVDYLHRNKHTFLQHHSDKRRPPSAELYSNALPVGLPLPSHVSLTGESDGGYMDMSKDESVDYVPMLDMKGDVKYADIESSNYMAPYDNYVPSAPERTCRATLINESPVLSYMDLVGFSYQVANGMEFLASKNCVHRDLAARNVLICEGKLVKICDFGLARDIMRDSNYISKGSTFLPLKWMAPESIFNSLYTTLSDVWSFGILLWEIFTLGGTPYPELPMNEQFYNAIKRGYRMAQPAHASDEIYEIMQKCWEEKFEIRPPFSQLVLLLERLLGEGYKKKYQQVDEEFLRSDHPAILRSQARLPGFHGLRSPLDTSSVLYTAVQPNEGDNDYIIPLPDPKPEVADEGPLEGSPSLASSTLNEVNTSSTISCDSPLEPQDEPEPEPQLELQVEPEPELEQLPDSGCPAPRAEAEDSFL

On to `COC(=O)Nc1nc2ccc(Oc3ccc(NC(=O)Nc4cccc(Cl)c4)cc3)cc2[nH]1`, for which the inhibition in experiment [1] was determined as 28.7%; in [2] it was 0.45%; in [3], 0.48%; in experiment [4] it was 0.45%; in experiment [5], 5.25%; in experiment [6] it was 52.1%. For the same compound, the inhibition in experiment [7] was 74.4%; in experiment [8], 23.8%; in experiment [9], 54.8%; in experiment [10], 45.5%; in experiment [11] it was 79.7%; in [12], 2.59%. Moreover, the inhibition in experiment [13] was 6.24%; in experiment [14] it was 1.51%; in experiment [15] it was 2.59%; in experiment [16], 4.21%; in experiment [17] it was 1.43%; in experiment [18], -2.84%. Further, the inhibition in experiment [19] was -1.42%; in [20], 0.41%.
Turning to `Cc1ccc(O)cc1Nc1ccnc2cc(-c3ccccn3)ccc12`, the inhibition in experiment [1] worked out at 87%; in [2], 18.9%; in experiment [3] it was 68.2%; in [4], 10.1%; in experiment [5], 17.6%; in [6], 84.2%. For the same compound, the inhibition in experiment [7] was 89.8%; in experiment [8] it was 4.72%; in experiment [9] it was 3.44%; in experiment [10], 92.3%; in experiment [11], 93.5%; in [12], -2%. The inhibition in experiment [13] turned out to be 4.51%; in [14], 6.57%; in [15], 7.97%; in experiment [16] it was 61%; in [17] it was 90.4%; in experiment [18] it was 9.32%. In addition, the inhibition was 39.8% in experiment [19] and -5.01% in experiment [20].
Regarding `Fc1ccc(-c2nn3ccccc3c2-c2ccncc2)cc1`, the inhibition was found to be 12.7% in experiment [1]; 0.42% in experiment [2]; 1.58% in experiment [3]; 3.99% in experiment [4]; 4.06% in experiment [5]; 1.59% in experiment [6]. The inhibition in experiment [7] came out at 5.12%; in experiment [8] it was 0.36%; in [9] it was 1.74%; in [10], 4.32%; in experiment [11] it was 7.11%; in experiment [12] it was 3.62%. In addition, the inhibition in [13] is 3.94%; in experiment [14] it was 1.35%; in [15] it was 3.41%; in experiment [16] it was -0.8%; in [17] it was 5%; in [18], -1.74%. For the same compound, the figures for the inhibition in [19] and in experiment [20] were 0.28% and 2.26%, respectively.
Take `COc1cc2ncn(-c3cc(OCc4ccccc4C(F)(F)F)c(C(=O)N(C)C)s3)c2cc1OC`: the inhibition was 34.4% in experiment [1]; 0.68% in experiment [2]; -0.25% in [3]; -0.29% in [4]; -5.44% in [5]; 3.06% in [6]. Besides, the inhibition in [7] was 22.1%; in [8], 0.43%; in experiment [9], 7.17%; in [10], 1.87%; in experiment [11], 23.4%; in [12], 1.82%. Besides, the inhibition in experiment [13] was -1.06%; in experiment [14], 1.8%; in [15], 2.67%; in [16] it was 0.91%; in [17], 3.6%; in experiment [18], 1.16%. Besides, the inhibition was 1.35% in [19] and 4.44% in experiment [20].
As for `Cc1cccc(Nc2ncc(-c3ccccc3)o2)c1`, the inhibition is 37.2% in experiment [1]; -0.04% in experiment [2]; 3.76% in [3]; -0.77% in experiment [4]; 4.02% in [5]; 1.88% in experiment [6]. Further, the inhibition amounted to 7.33% in [7]; 0.92% in [8]; 4.53% in experiment [9]; 2.77% in experiment [10]; 6.11% in experiment [11]; 3.38% in experiment [12]. Besides, the inhibition in [13] was -0.6%; in experiment [14], 6.3%; in experiment [15] it was 7.89%; in [16] it was 8.62%; in experiment [17], 19.3%; in [18], 0.16%. In addition, the inhibition in experiment [19] was -0.12%; in experiment [20] it was 1.35%.
Turning to `COC(=O)Nc1nc2ccc(S(=O)(=O)c3ccc(NC(=O)Nc4cc(C(F)(F)F)ccc4F)cc3)cc2[nH]1`, the inhibition in experiment [1] was 4.49%; in [2] it was 2.02%; in experiment [3], 0.33%; in experiment [4], 2.8%; in experiment [5], 6.27%; in experiment [6], 5.15%. Further, the inhibition in experiment [7] worked out at 5.22%; in [8] it was 5.11%; in [9] it was 2.64%; in experiment [10] it was 5.5%; in [11], 0.06%; in experiment [12] it was 0.24%. In addition, the inhibition in [13] was 1.14%; in experiment [14] it was 2.51%; in experiment [15] it was 3.41%; in experiment [16], 7.41%; in [17], 6.38%; in experiment [18], -0.37%. Also, the inhibition in experiment [19] was -3.26%; in [20] it was 1.38%.
On to `CC(=O)Nc1cccc(C#Cc2cncnc2Nc2ccc(OCc3cccc(F)c3)c(Cl)c2)c1`, for which the inhibition in [1] was 6.94%; in experiment [2], 0.81%; in [3], 2.51%; in experiment [4] it was -2.17%; in [5], 4.14%; in [6], 6.84%. Further, the inhibition in experiment [7] is 11%; in experiment [8] it was 5.7%; in experiment [9] it was 9.51%; in experiment [10] it was 13.3%; in [11], 13.3%; in experiment [12] it was 0.77%. In addition, the inhibition in [13] turned out to be 4.22%; in [14], 7.46%; in [15] it was 12.2%; in [16], 10.8%; in experiment [17], 6.18%; in [18], 2.87%. Besides, the inhibition in experiment [19] was 0.23%; in experiment [20], 3.21%.
Regarding `CCn1c(-c2nonc2N)nc2c(C#CC(C)(C)O)nc(OC[C@H](N)c3ccccc3)cc21`, the inhibition in experiment [1] was 57.2%; in experiment [2] it was -0.38%; in [3], 2.68%; in experiment [4], 1.28%; in experiment [5], 9.96%; in experiment [6], 6.89%. The inhibition in experiment [7] turned out to be 38%; in [8], 1.38%; in experiment [9] it was 6.67%; in experiment [10] it was 18.6%; in experiment [11], 41.3%; in experiment [12] it was 4.34%. Besides, the inhibition in experiment [13] was -1.45%; in experiment [14], 9.15%; in [15], 9.48%; in [16] it was 8.29%; in experiment [17], 13.7%; in [18] it was 2.09%. Besides, the values for the inhibition in experiment [19] and in experiment [20] were 1.99% and 2.17%, respectively.
Regarding `CCn1c(-c2nonc2N)nc2cnc(Oc3cccc(NC(=O)c4ccc(N(C)C)cc4)c3)cc21`, the inhibition in [1] is 6.43%; in experiment [2], 1.12%; in experiment [3], 0.64%; in [4] it was 1.13%; in experiment [5], 3.58%; in [6], 3.06%. The inhibition came to 4.26% in experiment [7]; 3.42% in [8]; 6.51% in experiment [9]; 3.78% in experiment [10]; 1.39% in experiment [11]; 1.95% in [12]. Besides, the inhibition is 1.27% in experiment [13]; 2.49% in experiment [14]; 3.39% in [15]; 3.64% in [16]; 1.89% in experiment [17]; -0.5% in [18]. Moreover, the inhibition in experiment [19] is 6.2%; in experiment [20], -1.42%.
Regarding `Fc1ccc(-c2nn3ncccc3c2-c2ccnc(Nc3ccc4c(c3)OCCO4)n2)cc1`, the inhibition in [1] worked out at 69.7%; in experiment [2] it was 5.64%; in [3] it was 25.4%; in experiment [4], 16.4%; in experiment [5], 44%; in [6], 23.5%. The inhibition in [7] is 64.9%; in experiment [8], 4.29%; in experiment [9], 4.6%; in [10], 30.8%; in experiment [11] it was 65.8%; in experiment [12], -2.95%. For the same compound, the inhibition in experiment [13] is 4.64%; in experiment [14], 4.11%; in experiment [15] it was 10.9%; in experiment [16] it was 40.2%; in [17], 83.9%; in experiment [18] it was -0.06%. Further, the inhibition in [19] is 9.83%; in experiment [20], -5.37%.

Values taken from ChEMBL document CHEMBL1961873, “Compounds: GSK PKIS; Assays: Nanosyn kinase panel” (2012).
